According to PubChem BioAssay (NCATS):
Results filed as inconclusive are left out. A call without a number means that no potency is given here. Unmarked numbers belong to inactive results. The source made the active and inactive calls. Calls follow the shape of the dose curve; as a rule, active = well fitted curve in the direction sought with a large enough effect; inconclusive = small, poorly fitted or top-dose-only effect, or another doubt; inactive = no such curve, though single readings can be large; an effect the other way counts as inactive or inconclusive.

Key:
[1] = molecular target: Rap guanine nucleotide exchange factor 3 (Homo sapiens) (UniProt O95398); experiment: Confirmatory qHTS for agonist of cAMP-regulated guanine nucleotide exchange factor 3 (EPAC1) (AID 1645881);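 also: EPAC1 catalysed release of BODIPY-GDP from Rap1B seen as fluorescence loss; nearly all actives have a fitted effect of over 75% in size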
[2] = molecular target: Rap guanine nucleotide exchange factor 4 (Homo sapiens) (UniProt Q8WZA2); experiment: Confirmatory qHTS for agonist of cAMP-regulated guanine nucleotide exchange factor 4 (EPAC2) (AID 1645884);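 also: nucleotide exchange releases bodipy-GDP from Rap1 and this lowers its fluorescence; nearly all actives have a fitted effect of over 65% in size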
[3] = molecular target: Rap guanine nucleotide exchange factor 4 (Homo sapiens) (UniProt Q8WZA2); experiment: Confirmatory qHTS for antagonist of cAMP-regulated guanine nucleotide exchange factor 4 (EPAC2) (AID 1645885); also: nearly all actives have a fitted effect of over 25% in size; also: potency is read from the fitted curve at half-maximal effect
[4] = molecular target: Rap guanine nucleotide exchange factor 3 (Homo sapiens) (UniProt O95398); experiment: Counterscreen qHTS for antagonist of cAMP-regulated guanine nucleotide exchange factor 3 (EPAC1) (AID 1645888);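 also: fluorescence loss as bound BODIPY-GDP is released from Rap1B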
In short: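 Rap1B–BODIPY-GDP (250 nM) with 50 uM GDP; compounds pin-transferred to 9.74 nM–152 uM final (activator) or from 7.32 nM upwards (inhibitor). Fluorescence Ex/Em 480/540 nm read at 5 and 30 min, then after adding cAMP or buffer, at room temperature.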

Rap guanine nucleotide exchange factor 4 (Homo sapiens), sequence (Q8WZA2 whole entry, looked up): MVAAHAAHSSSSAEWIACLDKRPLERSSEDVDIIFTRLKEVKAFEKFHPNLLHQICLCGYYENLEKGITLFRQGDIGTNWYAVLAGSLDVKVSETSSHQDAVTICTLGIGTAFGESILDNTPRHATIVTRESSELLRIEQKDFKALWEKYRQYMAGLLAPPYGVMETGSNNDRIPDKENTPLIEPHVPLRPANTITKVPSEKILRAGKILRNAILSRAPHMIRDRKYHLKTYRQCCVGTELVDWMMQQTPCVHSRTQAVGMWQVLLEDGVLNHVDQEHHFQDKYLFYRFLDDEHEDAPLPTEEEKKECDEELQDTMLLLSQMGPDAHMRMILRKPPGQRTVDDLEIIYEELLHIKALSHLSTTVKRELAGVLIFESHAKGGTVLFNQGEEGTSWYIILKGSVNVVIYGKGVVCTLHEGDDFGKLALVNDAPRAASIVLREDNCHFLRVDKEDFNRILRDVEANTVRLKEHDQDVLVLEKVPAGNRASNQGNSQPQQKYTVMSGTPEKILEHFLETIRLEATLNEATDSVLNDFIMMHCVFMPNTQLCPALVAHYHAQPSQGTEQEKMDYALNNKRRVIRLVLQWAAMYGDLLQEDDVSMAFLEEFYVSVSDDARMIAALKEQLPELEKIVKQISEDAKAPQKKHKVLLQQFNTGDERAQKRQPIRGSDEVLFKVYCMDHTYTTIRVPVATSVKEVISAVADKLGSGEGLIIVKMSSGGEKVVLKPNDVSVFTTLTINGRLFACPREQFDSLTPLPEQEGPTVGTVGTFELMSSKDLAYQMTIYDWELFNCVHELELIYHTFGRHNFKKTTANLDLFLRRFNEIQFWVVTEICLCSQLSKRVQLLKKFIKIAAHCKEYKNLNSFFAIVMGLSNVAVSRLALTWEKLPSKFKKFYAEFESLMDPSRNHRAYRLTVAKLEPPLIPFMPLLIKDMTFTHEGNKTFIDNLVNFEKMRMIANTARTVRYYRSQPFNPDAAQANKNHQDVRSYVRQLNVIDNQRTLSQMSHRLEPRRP
Rap guanine nucleotide exchange factor 3 (Homo sapiens), sequence (O95398 whole entry, looked up): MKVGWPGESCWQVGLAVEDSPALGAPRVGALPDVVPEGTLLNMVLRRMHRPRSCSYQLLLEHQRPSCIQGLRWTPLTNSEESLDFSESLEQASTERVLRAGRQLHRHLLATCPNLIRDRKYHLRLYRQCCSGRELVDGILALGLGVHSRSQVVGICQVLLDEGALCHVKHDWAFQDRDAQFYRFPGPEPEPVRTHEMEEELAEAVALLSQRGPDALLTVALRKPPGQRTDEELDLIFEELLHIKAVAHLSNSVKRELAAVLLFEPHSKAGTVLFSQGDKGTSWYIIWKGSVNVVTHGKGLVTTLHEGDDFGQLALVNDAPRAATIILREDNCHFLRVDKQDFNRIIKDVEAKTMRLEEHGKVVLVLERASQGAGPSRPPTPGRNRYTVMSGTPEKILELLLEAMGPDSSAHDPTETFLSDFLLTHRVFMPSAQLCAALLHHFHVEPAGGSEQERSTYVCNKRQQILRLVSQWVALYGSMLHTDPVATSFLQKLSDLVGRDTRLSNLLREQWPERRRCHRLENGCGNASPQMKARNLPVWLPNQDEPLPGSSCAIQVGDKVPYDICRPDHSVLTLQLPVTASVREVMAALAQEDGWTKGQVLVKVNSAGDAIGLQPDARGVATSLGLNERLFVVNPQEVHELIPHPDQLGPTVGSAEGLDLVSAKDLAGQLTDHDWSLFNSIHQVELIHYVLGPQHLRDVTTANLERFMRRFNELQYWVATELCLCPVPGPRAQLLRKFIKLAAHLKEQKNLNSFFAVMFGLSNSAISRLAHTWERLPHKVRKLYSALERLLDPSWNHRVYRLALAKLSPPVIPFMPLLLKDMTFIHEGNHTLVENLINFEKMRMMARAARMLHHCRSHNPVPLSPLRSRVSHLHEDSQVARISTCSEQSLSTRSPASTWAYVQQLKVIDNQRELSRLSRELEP

Cc1ccc(O)c(-c2n[nH]c3c2C(c2ccccc2F)N(Cc2ccco2)C3=O)c1 (stereo not drawn)
Potency [1]: inactive | Potency [2]: inactive | Potency [3]: inactive | Potency [4]: inactive

COc1ccc2oc(=O)c(-c3nnc(NCc4ccco4)s3)cc2c1
Potency [1]: inactive | activation [2]: 7.34% [at 17.1 µM, percent relative to cAMP agonist control] | Potency [3]: inactive | activity change, negative = inhibition [4]: 15.5% [at 30.8 µM]

CC(=O)Nc1ccc(N(C(=O)Cn2nnc3ccccc32)C(C(=O)NC2CCCC2)c2ccc(O)c(O)c2)cc1 (stereo not drawn)
Potency [1]: inactive | Potency [2]: inactive | Potency [3]: 95.3 µM (active) | Potency [4]: inactive

Cc1ccccc1C(=O)Nc1sc2c(c1C(=O)N1CCCCC1)CCC(C)C2 (stereo not drawn)
Potency [1]: inactive | Potency [2]: inactive | Potency [3]: inactive | Potency [4]: inactive

Cc1cccc(-c2nc3c(cnn3-c3ccccc3)c(=O)n2-c2cccc(Cl)c2)c1
Potency [1]: inactive | Potency [2]: inactive | outcome [3]: inactive [at 12.7 µM] | Potency [4]: inactive

O=C(Nc1cccc(S(=O)(=O)NC2=NCCCCC2)c1)c1cc(-c2ccc(Cl)cc2)nc2ccccc12
Potency [1]: inactive | Potency [2]: inactive | Potency [3]: inactive | Potency [4]: inactive

CCc1ccc2occ(CC(=O)Nc3ccc(C)c(C)c3)c2c1
Potency [1]: inactive | Potency [2]: inactive | Potency [3]: inactive | Potency [4]: inactive

COc1ccc(NC(=O)CN(C)C(=O)c2cc(-c3ccco3)nc3ccccc23)cc1
Potency [1]: inactive | Potency [2]: inactive | Potency [3]: inactive | Potency [4]: inactive

C/C(=N\Nc1nc2ccccc2[nH]1)c1cc2ccccc2o1
Potency [1]: inactive | activation [2]: 1.22% [at 17.1 µM, percent relative to cAMP agonist control] | Potency [3]: inactive | activity change, negative = inhibition [4]: -0.654% [at 30.8 µM]

Cc1cc(C)cc(-n2ccnc2SCC(=O)Nc2ccc3c(c2)OCO3)c1
Potency [1]: inactive | Potency [2]: inactive | Potency [3]: inactive | Potency [4]: inactive

O=C(Nc1ccccc1)C1=C(O)CC(c2ccc(Cl)cc2)N2CCN=C12 (stereo not drawn)
Potency [1]: inactive | Potency [2]: inactive | Potency [3]: inactive | Potency [4]: inactive

COc1cccc(C(=O)Nc2nnc(-c3ccccc3)s2)c1OC
Potency [1]: inactive | Potency [2]: inactive | Potency [3]: inactive | Potency [4]: inactive

COc1ccccc1NC(=O)c1ccccc1NS(=O)(=O)c1cccs1
Potency [1]: inactive | Potency [2]: inactive | Potency [3]: inactive | Potency [4]: inactive

Cn1c(=O)c2c(-c3ccccc3Br)n(Cc3ccccc3)cc2n(C)c1=O
Potency [1]: inactive | Potency [2]: inactive | Potency [3]: inactive | Potency [4]: inactive

Oc1ccc(Cc2ccc(Cl)cc2)c(O)c1
Potency [1]: inactive | activation [2]: 7.91% [at 17.1 µM, percent relative to cAMP agonist control] | Potency [3]: inactive | activity change, negative = inhibition [4]: -18.2% [at 30.8 µM]

CCOC(=O)C1CCN(c2c(C(=O)c3ccc(C)cc3)cnc3ccc(F)cc23)CC1
Potency [1]: inactive | Potency [2]: inactive | Potency [3]: inactive | Potency [4]: inactive

O=C(O)c1ccc(/C=C2\COc3ccccc3C2=O)cc1
Potency [1]: inactive | Potency [2]: inactive | Potency [3]: 84.9 µM (active) | Potency [4]: inactive

C[C@@]12C(=O)Nc3cc(F)ccc3C(=O)N1[C@H]1c3cc(Br)ccc3OC[C@@H]1[C@@H]2c1ccccc1
Potency [1]: inactive | Potency [2]: inactive | Potency [3]: inactive | Potency [4]: inactive

Cc1cc(SCC(=O)c2ccc(O)c(O)c2)n2nc(C)c(-c3ccccc3)c2n1
Potency [1]: inactive | Potency [2]: inactive | Potency [3]: inactive | Potency [4]: inactive

COc1cccc(C(=O)Nc2cccc(C(=O)OCc3cc(=O)n4c(C)csc4n3)c2)c1
Potency [1]: inactive | Potency [2]: inactive | Potency [3]: inactive | Potency [4]: inactive

CCC(=O)NC(c1ccc(OC)cc1)c1c(O)ccc2ccccc12 (stereo not drawn)
Potency [1]: inactive | Potency [2]: inactive | Potency [3]: inactive | Potency [4]: inactive

Oc1ccc(-c2nc(-c3ccc(O)c(O)c3)cs2)cc1
Potency [1]: inactive | Potency [2]: inactive | Potency [3]: inactive | Potency [4]: inactive

CC(C)(C)C1CCc2c(sc3nc(SCC(=O)O)nc(N)c23)C1 (stereo not drawn)
Potency [1]: inactive | activation [2]: 8.5% [at 17.1 µM, percent relative to cAMP agonist control] | Potency [3]: inactive | activity change, negative = inhibition [4]: -1.53% [at 30.8 µM]

CC(C)(C)C(=O)NC(Nc1cccc2cccnc12)C(Cl)(Cl)Cl (stereo not drawn)
Potency [1]: inactive | activation [2]: 7.17% [at 17.1 µM, percent relative to cAMP agonist control] | Potency [3]: inactive | activity change, negative = inhibition [4]: -6% [at 30.8 µM]

CSc1ccccc1NC(=O)CN1c2ccccc2CC1C (stereo not drawn)
Potency [1]: inactive | activation [2]: 8.71% [at 17.1 µM, percent relative to cAMP agonist control] | Potency [3]: inactive | activity change, negative = inhibition [4]: -0.569% [at 30.8 µM]

O=C(Nc1cc(S(=O)(=O)Nc2ccc(Cl)cc2)ccc1O)c1ccc(S(=O)(=O)N2CCCCCC2)cc1
Potency [1]: inactive | Potency [2]: inactive | Potency [3]: inactive | Potency [4]: inactive

CCOC(=O)c1c(NC(=O)CSc2nnnn2-c2ccccc2OCC)sc2c1CC(C)(C)NC2(C)C
Potency [1]: inactive | activation [2]: 5.6% [at 17.1 µM, percent relative to cAMP agonist control] | Potency [3]: inactive | activity change, negative = inhibition [4]: -5.37% [at 30.8 µM]

O=C(NC1CCCCC1)C(c1ccc(-c2ccccc2)cc1)n1c(=O)c(-c2ccco2)nc2ccccc21 (stereo not drawn)
Potency [1]: inactive | Potency [2]: inactive | Potency [3]: inactive | Potency [4]: inactive

Cc1ccc(C(=O)N2CCc3cc(CNC(=O)CSc4ccccc4)ccc32)cc1
Potency [1]: inactive | Potency [2]: inactive | Potency [3]: inactive | Potency [4]: inactive

O=C1Cc2ccccc2C(=O)N1CCc1ccccc1
Potency [1]: inactive | Potency [2]: inactive | Potency [3]: inactive | Potency [4]: inactive

COc1ccc(NC(=O)CSc2nc(O)cc(=O)n2-c2ccc(OC)cc2)cc1
Potency [1]: inactive | Potency [2]: inactive | Potency [3]: inactive | Potency [4]: inactive

COc1cc(/C=C2\SC(=O)N(c3cccc(Cl)c3)C2=O)cc([N+](=O)[O-])c1O
Potency [1]: inactive | Potency [2]: inactive | Potency [3]: inactive | Potency [4]: inactive

Cn1c(SCC(=O)c2cc(Cl)c(Cl)s2)nnc1-c1ccco1
Potency [1]: inactive | Potency [2]: inactive | Potency [3]: inactive | Potency [4]: inactive

Cc1cccc(NC(=O)CN2C(=O)N/C(=C\c3ccccc3OCc3ccc(C(=O)O)cc3)C2=O)c1
Potency [1]: inactive | Potency [2]: inactive | Potency [3]: inactive | Potency [4]: inactive

CCOC(=O)c1c(C)oc2nc(C)nc(N(C)Cc3ccccc3)c12
Potency [1]: inactive | Potency [2]: inactive | outcome [3]: inactive [at 12.7 µM] | Potency [4]: inactive

O=C(NC1(O)C(=O)c2ccccc2C1=O)c1ccc(C(F)(F)F)cc1
Potency [1]: inactive | Potency [2]: inactive | Potency [3]: inactive | Potency [4]: inactive

Cc1ccc(OCC(=O)Nc2ccc(Cl)c(-c3nc4ccccc4[nH]3)c2)cc1C
Potency [1]: inactive | Potency [2]: inactive | outcome [3]: inactive [at 12.7 µM] | Potency [4]: inactive

Cc1ccc(C(C[N+](=O)[O-])c2c(-c3ccccc3O)[nH][nH]c2=O)cc1 (stereo not drawn)
Potency [1]: inactive | activation [2]: 3.05% [at 17.1 µM, percent relative to cAMP agonist control] | Potency [3]: 3.38 µM (active) | activity change, negative = inhibition [4]: -0.345% [at 30.8 µM]

COc1ccc(/C=N/NC(=O)c2[nH]c3ccc(Br)cc3c2-c2ccccc2)c(C(=O)O)c1OC
Potency [1]: inactive | activation [2]: 2.8% [at 17.1 µM, percent relative to cAMP agonist control] | Potency [3]: inactive | activity change, negative = inhibition [4]: 0.744% [at 30.8 µM]

COc1cc(/C=C2\SC(=S)N(CCCCC(=O)O)C2=O)ccc1OS(=O)(=O)c1ccc(C)cc1
Potency [1]: inactive | activation [2]: -4.35% [at 17.1 µM, percent relative to cAMP agonist control] | Potency [3]: inactive | activity change, negative = inhibition [4]: -18.6% [at 30.8 µM]

Cc1cc(O)cc(C)c1NS(=O)(=O)c1ccc2ccccc2c1
Potency [1]: inactive | Potency [2]: inactive | Potency [3]: inactive | Potency [4]: inactive

CC(C)(C)C(C(=O)n1cccc1C#N)c1ccccc1 (stereo not drawn)
Potency [1]: inactive | activation [2]: 5.44% [at 17.1 µM, percent relative to cAMP agonist control] | Potency [3]: inactive | activity change, negative = inhibition [4]: 3.86% [at 30.8 µM]

Clc1ccc(-c2nnc(-c3ccco3)nc2N2CCCCC2)cc1
Potency [1]: inactive | activation [2]: 3.88% [at 17.1 µM, percent relative to cAMP agonist control] | Potency [3]: inactive | activity change, negative = inhibition [4]: 13.5% [at 30.8 µM]

CCc1nc2sc3ccccc3c(=O)c2c(=O)n1Cc1ccco1
Potency [1]: inactive | Potency [2]: inactive | Potency [3]: 75.7 µM (active) | Potency [4]: inactive

Cc1noc(NS(=O)(=O)c2ccc(N/C=C\C(=O)c3cccc4ccccc34)cc2)c1C
Potency [1]: inactive | Potency [2]: inactive | Potency [3]: inactive | Potency [4]: inactive

O=C(COc1ccc(Cl)cc1)NC1=NN(c2ccccc2)C(=O)C1
Potency [1]: inactive | Potency [2]: inactive | Potency [3]: inactive | Potency [4]: inactive

CCOc1cc(CNc2ccc(O)cc2)cc(Cl)c1OCc1ccccc1
Potency [1]: inactive | Potency [2]: inactive | Potency [3]: inactive | Potency [4]: inactive

O=C(Nc1sc2c(c1C(=O)O)CCCC2)c1ccc(Cl)cc1
Potency [1]: inactive | activation [2]: 1.39% [at 17.1 µM, percent relative to cAMP agonist control] | Potency [3]: inactive | activity change, negative = inhibition [4]: -8.59% [at 30.8 µM]

Cc1ccc(-n2nc3ccc(NC(=O)/C=C/c4ccco4)cc3n2)cc1C
Potency [1]: inactive | Potency [2]: inactive | Potency [3]: inactive | Potency [4]: inactive

O=[N+]([O-])c1cc(Br)ccc1NS(=O)(=O)c1ccccc1
Potency [1]: inactive | activation [2]: -2.03% [at 17.1 µM, percent relative to cAMP agonist control] | Potency [3]: inactive | activity change, negative = inhibition [4]: -16.7% [at 30.8 µM]

Cc1ccc(C(NC(=O)C2CCN(Cc3ccc(Cl)c(Cl)c3)CC2)c2ccccn2)cc1 (stereo not drawn)
Potency [1]: inactive | Potency [2]: inactive | Potency [3]: inactive | Potency [4]: inactive

CCOc1ccccc1NC(=O)C1CCN(c2nc(-c3ccc(OC)cc3)no2)CC1
Potency [1]: inactive | activation [2]: 2.09% [at 17.1 µM, percent relative to cAMP agonist control] | Potency [3]: inactive | activity change, negative = inhibition [4]: -14.4% [at 30.8 µM]
